Bioassay records deposited in PubChem BioAssay by National Center for Advancing Translational Sciences (NCATS).
CCT chaperon mod = cytosolic chaperonin activity modulation; 360,000 compounds, 0.3% hits; activity change, % (no concentration beside the values), hits read low; purified chaperonin ATPase assay, HTRF ADP detection, 30 min; in the data active means activity change below about -30%; further: on the % scale 0 is the no-effect control and ±100 the full control effect
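First, chaperonin was dispensed at 40 nM or 20 nM final depending on batch activity. Next, compounds were pinned at 76 uM and ATP added at 10 uM. After 30 min at 37 °C, ADP detection reagents ran 30 min at ambient temperature.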
Abeta rescue = restores growth of yeast expressing A-beta42 peptide; yeast expressing A-beta42, growth rescue, OD600, 48 h; response scale: 0% DMSO, 100% iron-clioquinol control; 410,000 compounds, 0.063% hits; Potency, µM (titrated, usually from 46.1 µM), hits mostly activators; further: potency means the concentration at half of the fitted maximal effect; nearly all actives have a fitted effect of over 55% in size
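Yeast growth medium received pinned compounds, then yeast cells expressing toxic A-beta were added; plates incubated at 30 C for 48 hr. Growth read as absorbance at 600 nm, normalized to DMSO and equimolar FeCl3 plus clioquinol controls.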
TDP-43 yeast inh = rescues yeast growth from TDP-43 toxicity; TDP-43 expressing yeast growth rescue, BacTiter-Glo, 24 h; AID 652104; 410,000 compounds, 1.8% hits; Potency, µM (titrated, usually from 46.1 µM), without a hit: top-dose growth rescue (activation), most hits filed as activators; further: potency means the concentration at half of the fitted maximal effect; % of control where 0% means no effect; nearly all actives have a fitted effect of over 50% in size
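Readout is BacTiter-Glo luminescence of cell growth, so inhibitors register as activators. TDP-43-expressing yeast at OD600=0.02 in galactose medium, after raffinose pregrowth to mid-log, were incubated with compound for 24 hr at 30 deg C.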
MmCpn inh = blocks the Methanococcus maripaludis chaperonin Mm-Cpn | 330,000 compounds, 0.031% hits | purified Mm-Cpn ATPase, ADP Transcreener TR-FRET | AID 504842 | Potency, µM (doses to about 76.9 µM), for inactives: at the top dose activity, negative = inhibition, most hits filed as inhibitors; further: potency means the concentration at half of the fitted maximal effect; on the % scale 0 is the no-effect control and ±100 the full control effect; nearly all actives have a fitted effect of over 80% in size
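ATPase read-out: TR-FRET ADP immunoassay (anti-ADP Eu cryptate vs ADP-d2), ex 320 nm, em 590/665 nm; signal drops as ADP forms. Enzyme 25 nM, ATP 10 uM, 30 min at 37°C after 10 min compound preincubation.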
FUS yeast rescue = FUS proteinopathy suppression in yeast. Potency, µM (titrated, usually from 76.6 µM), usual class: activators. AID 1347120. S. cerevisiae FUS-expressing, growth rescue, OD600, 24 h. 390,000 compounds, 0.24% hits;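 further: potency means the concentration at half of the fitted maximal effect; plate controls were DMSO vehicle for no effect and reference control for full effect; nearly all actives have a fitted effect of over 55% in size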
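Compound concentration series was pinned onto galactose-induced FUS-expressing yeast seeded at OD 0.005. Plates sat 24hr at 30C; absorbance at 600 nm gave growth. DMSO served as background control.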
aSyn rescue = alpha-synuclein toxicity inhibition in yeast. Yeast expressing alpha-synuclein, growth rescue, BacTiter-Glo, 24 h. Potency, µM (series often up to 46.1 µM), for the others: at the top dose growth rescue (activation), usual class: activators. 370,000 compounds, 0.14% hits. AID 652106; further: potency means the concentration at half of the fitted maximal effect; % of control where 0% means no effect; nearly all actives have a fitted effect of over 65% in size
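Readout is rescue of growth in alpha-synuclein-expressing yeast, so inhibitors of toxicity appear as activators. Growth after 24 hr at 30 deg C in galactose medium is quantified by luminescence.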
* hit, by the source's call; i = inactive; ? = inconclusive; · = not tested or not shown; ! = a repeat was not active; [ ] = another dose, or the depositor's remark. Rows were chosen to be rich in hits. Some 2.3% of all compounds tested hit in one or more screens of this group. Unless noted, the call rests on the fitted dose curve; in most records, active means well fitted curve in the direction sought with a large enough effect; inconclusive means small, poorly fitted or top-dose-only effect, or another doubt; inactive means no such curve, though single readings can be large; an effect the other way counts as inactive or inconclusive.

SMILES	CCT chaperon mod	Abeta rescue	TDP-43 yeast inh	MmCpn inh	FUS yeast rescue	aSyn rescue
CC(=O)N1CCN(c2nc(CC(C)C)c3c(c2C#N)CCC3)CC1	0.7	i	22.1%	-1.7%	i	6.9%
CCc1ccc(NCc2cc3cc(OC)c(OC)cc3n(CC(=O)Nc3cc(C)ccc3C)c2=O)cc1	·	i	21.5%	·	i	1.5%
O=C(NCCc1csc(-c2ccc(F)cc2)n1)c1c(F)cccc1Cl	·	i	12.6µM*	·	i	·
O=C1c2ccccc2C(=O)N1CCCc1c[nH]c2ccc(Cl)cc12	-1.5	i	10µM*	1.2%	·	5.2%
COc1ccc(CN2CSC(=S)N(Cc3ccc(OC)cc3)C2)cc1	-2.4	i	31.6µM*	0.4%	i	-5.0%
Cc1ccccc1NC(=S)NC(=O)C1CCCCC1	0.1	?	25.5%	-1.6%	i	0.4%
CCCCc1ccccc1NC(=S)NC1CCCC1	-3.0	7.08µM*	-9.8%	-0.8%	i	-5.2%
O=C(O)c1ccccc1NC(=O)C(Cc1ccccc1)N1C(=O)c2ccccc2C1=O (configuration not stated)	-32.4*	i	9.5%	2.7%	i	-11.7%
O=C(N/N=C/c1ccncc1)c1cccc(NC(=O)c2ccc(Cl)cc2)c1	-35.9*	i	?	2.6%	i	1.2%
COC(=O)c1ccc(Oc2ccc(S(=O)(=O)N3CCCCC3)cc2N)cc1	-6.2	i	?	0.8%	i	12.6µM*
N#Cc1ccc(Cn2nnc(-c3ccc(N4CCOCC4)cc3)n2)cc1	·	·	·	·	i	·
O=C(Nc1ccccc1F)c1ccc([N+](=O)[O-])s1	1.9	i	-84.8%	-4.3%	i	-16.4%
O=C(Nc1ccc([N+](=O)[O-])c(NC(=O)C2CCCO2)c1)C1CCCO1 (configuration not stated)	0.5	i	-0.6%	-0.3%	?	-11.1%
O=C(C[n+]1cccc2cc(Cl)ccc21)c1ccc2ccccc2c1	·	·	·	·	·	1.2%
O=[N+]([O-])c1ccc(-c2cnc3ccccc3n2)cc1	-37.8*	i	17.9%	-0.7%	i	0.5%
CCOC(=O)c1ccccc1NC(=O)c1sc2nc3n(c(=O)c2c1C)CCCC3	·	i	3.0%	·	i	·
COc1cccc(CNS(=O)(=O)c2cc(Br)ccc2Br)c1	1.7	i	17.8µM*	·	i	?
CCOc1ccccc1CNC(=O)C1CCN(C(=O)N2CC(CC)Oc3ccc(C)cc32)CC1 (configuration not stated)	·	i	-14.5%	·	?	·
CCOC(=O)Nc1ccc2c(c1)C(=NNC(=S)NC)c1ccccc1-2	-2.6	i	25.1µM*	·	i	-12.4%
NC(=O)C1(N2CCCCC2)CCN(C(=O)Nc2ccc(F)cc2)CC1	·	i	8.4%	·	i	·
COc1cccc(/C=C2\Oc3cc(OCC(=O)N4Cc5ccccc5C[C@H]4C(=O)O)ccc3C2=O)c1	-3.5	i	4.0%	-1.2%	28.2µM*	7.0%
CCc1cccc(CC)c1NC(=S)Nc1ccccc1	1.1	14.1µM*	-25.0%[0.397 µM]	1.0%	i	-3.5%
O/N=C(/CBr)c1ccc2ccccc2c1	·	·	·	·	·	-4.5%
CCCC[C@@H]1Cc2[nH][nH]c(=O)c2[C@H](c2ccc(C(C)C)cc2)O1	0.0	i	20µM*	·	?	-19.6%
O=C(CSc1c2c(nc3cc(Cl)ccc13)CCCC2)N1CCN(c2ccccc2)CC1	·	i	20µM*	·	?	·
SMILES	CCT chaperon mod	Abeta rescue	TDP-43 yeast inh	MmCpn inh	FUS yeast rescue	aSyn rescue
Cn1c(=O)c2c(-c3ccccc3Cl)n(-c3cc(Cl)ccc3O)cc2n(C)c1=O	·	i	9.0%	·	i	·
Cc1ccc(C)c(NC(=S)Nc2cccnc2)c1	0.0	i	2.4%[9.22 µM]	1.2%	i	2.2%
Clc1ccc(-c2cc3ccccc3[nH]2)cc1	-5.7	i	10µM*	-3.3%	i	-31.0%
COc1ccc(-c2nnc(SCC(=O)c3ccc(NC(C)=O)cc3)o2)cc1OC	·	i	-5.0%	·	i	·
Cc1ccc(NC(=O)c2cc3c([nH]c2=O)CC(c2ccccc2)CC3=O)cc1 (configuration not stated)	·	·	·	·	·	9.6%
CC(C)OC(=O)CC(=O)c1sc2nc3c(cc2c1N)CN(C)CC3	-1.1	i	7.7%	1.0%	12.6µM*	-2.0%
O=C(O)CCc1c2ccc(=O)c(O)c-2oc2c(O)c(O)ccc12	·	·	·	·	·	-13.6%
CCOC(=O)c1ccc(NC(=S)N2CCSC2c2ccc(Cl)cc2)cc1 (configuration not stated)	-2.1	i	15.8µM*	-1.0%	?	13.6%
Cc1nn2c(-c3ccc(F)cc3)ccnc2c1Br	0.4	i	14.9%	-0.5%	i	14.0%
C#CCOCCOCCOCCNc1nc(N2CCN(C(=O)CCCCCCCCCCNC(=O)Cn3cc(C[C@@H](C)O)nn3)CC2)nc(N2CCN(C(=O)CCCCCCCCCCNC(=O)[C@H](CCCCN)n3cc(C[C@@H](C)CC)nn3)CC2)n1	-1.2	i	-4.7%	2.3%	10µM*	-51.9%
O=C1c2ccccc2C(=O)N1c1cccc(O)c1	·	·	·	·	·	-13.0%
c1ccc(-c2ccc(-c3csc4ncnc(Sc5nnnn5-c5ccccc5)c34)cc2)cc1	·	·	·	·	·	0.7%
O=[N+]([O-])c1ccc(Nc2ccc(F)cc2)nc1	-0.5	i	21.9%	-0.7%	i	-16.6%
COc1ccc(C(NC(=O)COc2ccc(C#N)cc2)c2ccc(OC)cc2)cc1	·	·	·	·	·	-11.5%
O=C(Nc1nnc2n1CCS2)c1ccco1	-73.4*	i	-13.0%	-0.4%	i	-9.3%
CCOC(=O)Cc1ccc(NC(=O)n2ncc3cc(Cl)ccc32)cc1	·	i	16.5%	·	i	·
O=C(COc1ccccc1C(=O)Nc1ccccc1)Nc1ccccc1-c1ccccc1	·	·	·	·	·	-4.6%
C=C1C(=O)[C@]23C[C@H]1CC[C@H]2[C@]1(C)[C@@H](OC(C)=O)CC[C@@](C)(C(=O)OC)[C@H]1C[C@@H]3OC(C)=O	0.4	i	17.8µM*	·	i	17.4%
CCc1ccccc1NC(=O)c1cc(S(=O)(=O)N2CCCC2)cn1C	·	i	15.6%	·	i	·
COc1ccc(N2CCN(C(CNS(=O)(=O)c3c(C)cc(C)cc3C)c3ccco3)CC2)cc1 (configuration not stated)	·	i	17.5%	·	i	·
COc1ccc(-c2nc3ccc(Br)cn3c2Cc2cccc(Cl)c2)cc1OC	-1.9	i	22.4µM*	·	?	?
COc1cc2nc(N3CCOCC3)nc(NC3CCN(C)CC3)c2cc1OC	·	·	·	·	·	0.6%
